# Results filed as inconclusive are left out. Unmarked numbers belong to inactive results. Calls come from the whole dose curve; as a rule, active = well fitted cell-killing curve with a large enough effect; inconclusive = small, poorly fitted or top-dose-only effect; inactive = no such curve, though single readings can be large or run the other way.
# Experiment: qHTS of pediatric cancer cell lines to identify multiple opportunities for drug repurposing: Primary screen for Rh30 cells (AID 1347107); note: % is set by controls: 0 for no effect and ±100 for the full control effect; nearly all actives have a fitted effect of over 75% in size
# Conditions: Rh30 rhabdomyosarcoma viability, CellTiter-Glo luminescence, 48 h; series mostly up to 46 µM; activity change, negative = cytotoxic: at the top concentration
# Outline: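 Cells (500-1,000/well) in growth media were settled 5 h at 37 degrees C, then given compounds for 48 h. Viability was read as CellTiter-Glo luminescence. Primary runs used MIPE at 11 points (0.78 nM-46 µM) and NPC at 8 points (0.59 nM-46 µM); follow-ups used 11 points.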
row,Structure (SMILES),"activity change, negative = cytotoxic"
1,CCOc1nc2cccc(C(=O)O)c2n1Cc1ccc(-c2ccccc2-c2nn[nH]n2)cc1,1.81%
2,N[C@H](C(=O)O)c1ccc(O)cc1,22% [at 16.1 µM]
3,CC(C)(O)c1ccccc1CC[C@@H](SCC1(CC(=O)O)CC1)c1cccc(/C=C/c2ccc3ccc(Cl)cc3n2)c1,25.8%
4,NC(=O)N/N=C/c1ccc([N+](=O)[O-])o1,22.3%
5,NC(=O)NC(=O)Cc1ccccc1,13.2%
6,CCCCN(CCCC)CC(O)c1cc(Cl)cc2c1-c1ccc(Cl)cc1/C2=C/c1ccc(Cl)cc1 (stereo unspecified),14.5%
7,CC1(C)[C@@H]2CC[C@@]1(C)C(=O)C2,31.6%
8,CC(C(O)c1ccc(O)cc1)N1CCC(Cc2ccccc2)CC1 (stereo unspecified),20.4%
9,O=C(O)CC(O)C(=O)O (stereo unspecified),24%
10,CS(=O)(=O)c1ccc([C@@H](O)[C@@H](CF)NC(=O)C(Cl)Cl)cc1,2.94%
11,NCCNCCNCCNCCN,7.05% [at 9.22 µM]
12,O=c1cc[nH]c(=O)[nH]1,29.3%
13,Cc1c(Cl)cccc1Nc1ccccc1C(=O)O,5.8%
14,CN(C)CCCO[C@@H]1[C@H]2OC(C)(C)O[C@H]2O[C@@H]1C(O)CO (stereo partly specified),29.5%
15,CCCCOC(=O)c1ccc(O)cc1,16%
16,C=Cc1c(C)c2cc3[nH]c(cc4nc(cc5nc(cc1[nH]2)C(C)=C5CCC(=O)O)C(CCC(=O)O)=C4C)c(C)c3C=C,12.3%
17,CCn1cc(C(=O)O)c(=O)c2cnc(N3CCNCC3)nc21,20.3%
18,O=C1c2c(O)cccc2Cc2cccc(O)c21,22.1%
19,COc1ccc2cc1Oc1cc3c(cc1OC)CC[N+](C)(C)[C@H]3Cc1ccc(cc1)Oc1c(OC)c(OC)cc3c1[C@@H](C2)[N+](C)(C)CC3,13.7%

row,Structure (SMILES),"activity change, negative = cytotoxic"
1,O=c1[nH]c(=O)c2[nH]c(=O)[nH]c2[nH]1,2.78% [at 9.22 µM]
2,C[C@]12CC[C@@H]3c4ccc(O)cc4CC[C@H]3[C@@H]1CC[C@@H]2OC(=O)CCC1CCCC1,13.4%
3,CN(N=O)C(=O)N[C@@H]1[C@@H](O)[C@H](O)[C@@H](CO)O[C@@H]1O,12.8%
4,Cc1cc(O)cc2c1O[C@](C)(CCC[C@H](C)CCC[C@H](C)CCCC(C)C)CC2,14.1%
5,O=C(O)c1ccccc1-c1ccc(C(F)(F)F)cc1,20.8%
6,C[C@@H](O)[C@H](N)C(=O)O,17.3% [at 16.1 µM]
7,N[C@@H](CSCCCO)C(=O)O,29% [at 16.1 µM]
8,OC[C@H]1O[C@@H](O[C@@H]2[C@@H](CO)O[C@](O)(CO)[C@H]2O)[C@H](O)[C@@H](O)[C@H]1O,10.5%
9,Nc1cc(=O)[nH]c(N)n1,10.7%
10,O=C(O)c1ccccc1O,14.3%
11,CCCOC(=O)c1ccccc1,21.5%
12,OCc1cc(C(O)CNCCCCCCOCCCCc2ccccc2)ccc1O (stereo unspecified),21.9%
13,O=C(CCCN1CCN(c2ccccn2)CC1)c1ccc(F)cc1,-17.4%
14,CC1(C)CO[C@@H](CC(=O)O)CN1,21.5%
15,COC(=O)C1=C(C)NC(C)=C(C(=O)OC)C1c1ccccc1[N+](=O)[O-],20%
16,Nc1ccc(S(=O)(=O)NC(=O)c2ccccc2)cc1,3.88%
17,O=C(O)[C@H](O)c1ccccc1,20.7%
18,CCC(=O)c1ccc(O)cc1,15.4%
19,CCCCCCCCCCCCCCCCCCOCC(O)CO (stereo unspecified),24.4%

# Experiment: qHTS of pediatric cancer cell lines to identify multiple opportunities for drug repurposing: Primary screen for Rh41 cells (AID 1347108);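 note: luminescence drop marks cytotoxic hits; nearly all actives have a fitted effect of over 70% in size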
# Conditions: Rh41 rhabdomyosarcoma viability, CellTiter-Glo luminescence, 48 h; series mostly up to 46 µM; activity change, negative = cytotoxic: at the top concentration
# Outline: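 500-1,000 cells/well; 5 h pre-incubation 37 °C/5% CO2; compound pinned; 48 h; CellTiter-Glo, 15 min RT; luminescence. MIPE 11-pt from 0.78 nM, NPC 8-pt from 0.59 nM final. Bortezomib 2.3 µM final as positive control.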
row,Structure (SMILES),"activity change, negative = cytotoxic"
1,CCOc1nc2cccc(C(=O)O)c2n1Cc1ccc(-c2ccccc2-c2nn[nH]n2)cc1,5.17%
2,N[C@H](C(=O)O)c1ccc(O)cc1,22.5% [at 16.1 µM]
3,CC(C)(O)c1ccccc1CC[C@@H](SCC1(CC(=O)O)CC1)c1cccc(/C=C/c2ccc3ccc(Cl)cc3n2)c1,27.6%
4,NC(=O)N/N=C/c1ccc([N+](=O)[O-])o1,29%
5,NC(=O)NC(=O)Cc1ccccc1,17.4%
6,CCCCN(CCCC)CC(O)c1cc(Cl)cc2c1-c1ccc(Cl)cc1/C2=C/c1ccc(Cl)cc1 (stereo unspecified),12.5%
7,CC1(C)[C@@H]2CC[C@@]1(C)C(=O)C2,58.3%
8,CC(C(O)c1ccc(O)cc1)N1CCC(Cc2ccccc2)CC1 (stereo unspecified),15.1%
9,O=C(O)CC(O)C(=O)O (stereo unspecified),32.2%
10,CS(=O)(=O)c1ccc([C@@H](O)[C@@H](CF)NC(=O)C(Cl)Cl)cc1,7.32%
11,NCCNCCNCCNCCN,10.3% [at 9.22 µM]
12,O=c1cc[nH]c(=O)[nH]1,39%
13,Cc1c(Cl)cccc1Nc1ccccc1C(=O)O,8.75%
14,CN(C)CCCO[C@@H]1[C@H]2OC(C)(C)O[C@H]2O[C@@H]1C(O)CO (stereo partly specified),33.1%
15,CCCCOC(=O)c1ccc(O)cc1,23.8%
16,C=Cc1c(C)c2cc3[nH]c(cc4nc(cc5nc(cc1[nH]2)C(C)=C5CCC(=O)O)C(CCC(=O)O)=C4C)c(C)c3C=C,16.4%
17,CCn1cc(C(=O)O)c(=O)c2cnc(N3CCNCC3)nc21,18.1%
18,O=C1c2c(O)cccc2Cc2cccc(O)c21,31.9%
19,COc1ccc2cc1Oc1cc3c(cc1OC)CC[N+](C)(C)[C@H]3Cc1ccc(cc1)Oc1c(OC)c(OC)cc3c1[C@@H](C2)[N+](C)(C)CC3,25.8%

row,Structure (SMILES),"activity change, negative = cytotoxic"
1,O=c1[nH]c(=O)c2[nH]c(=O)[nH]c2[nH]1,-6.34% [at 9.22 µM]
2,C[C@]12CC[C@@H]3c4ccc(O)cc4CC[C@H]3[C@@H]1CC[C@@H]2OC(=O)CCC1CCCC1,17.8%
3,CN(N=O)C(=O)N[C@@H]1[C@@H](O)[C@H](O)[C@@H](CO)O[C@@H]1O,16.7%
4,Cc1cc(O)cc2c1O[C@](C)(CCC[C@H](C)CCC[C@H](C)CCCC(C)C)CC2,21.1%
5,O=C(O)c1ccccc1-c1ccc(C(F)(F)F)cc1,22.5%
6,C[C@@H](O)[C@H](N)C(=O)O,10.6% [at 16.1 µM]
7,N[C@@H](CSCCCO)C(=O)O,22.6% [at 16.1 µM]
8,OC[C@H]1O[C@@H](O[C@@H]2[C@@H](CO)O[C@](O)(CO)[C@H]2O)[C@H](O)[C@@H](O)[C@H]1O,14.2%
9,Nc1cc(=O)[nH]c(N)n1,14.2%
10,O=C(O)c1ccccc1O,19.2%
11,CCCOC(=O)c1ccccc1,23.9%
12,OCc1cc(C(O)CNCCCCCCOCCCCc2ccccc2)ccc1O (stereo unspecified),11.5%
13,O=C(CCCN1CCN(c2ccccn2)CC1)c1ccc(F)cc1,-24.8%
14,CC1(C)CO[C@@H](CC(=O)O)CN1,26%
15,COC(=O)C1=C(C)NC(C)=C(C(=O)OC)C1c1ccccc1[N+](=O)[O-],4.51%
16,Nc1ccc(S(=O)(=O)NC(=O)c2ccccc2)cc1,16.5%
17,O=C(O)[C@H](O)c1ccccc1,22.7%
18,CCC(=O)c1ccc(O)cc1,8.54%
19,CCCCCCCCCCCCCCCCCCOCC(O)CO (stereo unspecified),31.6%

# From PubChem BioAssay (NCATS)
